Measurements from PubChem BioAssay (Tox21).
Inconclusive results are not listed. Entries that show only a call come without a potency. Calls of active or inactive are those of the source. Calls come from the whole dose curve; as a rule, active = well fitted cell-killing curve with a large enough effect in the repeat runs; inconclusive = weak or mixed curves; inactive = flat fitted curve, though single readings scatter.

Test: qHTS assay to identify small molecule antagonists of the estrogen related receptor (ERR) signaling pathway from Tox21 library - cell viability counter screen (AID 1224834); note: nearly all actives have a fitted effect of over 30% in size
Settings: ERR reporter cells viability, CellTiter-Fluor, 17.5 h; series mostly up to 92.4 µM
Summary of the method: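 Cytotoxicity of test substances is gauged in the same ERR cells used for the antagonist screen, after 17.5 h of compound treatment at 37 C, by CellTiter-Fluor fluorescence measured after 30 min.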
Potency is the fitted concentration of half-maximal effect.

Structure (SMILES) | Potency
CCc1cc2c(s1)-n1c(C)nnc1CN=C2c1ccccc1Cl | inactive
CNNC | inactive
COc1cccc2c1cc([N+](=O)[O-])c1c(C(=O)O)cc3c(c12)OCO3 | 30.6 µM (active)
CC(N)=S | inactive
CCCSC(=O)N(CCC)CCC | inactive
CCN(Cc1ccc(Cl)nc1)/C(=C/[N+](=O)[O-])NC | inactive
NC1=NC(=O)C(c2ccccc2)O1 (stereo not drawn) | inactive
O=C(CCN1CC1)OCC(CO)(COC(=O)CCN1CC1)COC(=O)CCN1CC1 | inactive
CCOC(=O)N(C)C(=O)CSP(=S)(OCC)OCC | inactive
CCCCOC(=O)c1ccccc1N | inactive
COc1cc(OC)nc(NC(=O)NS(=O)(=O)c2ncccc2C(=O)N(C)C)n1 | inactive
COC(=O)C(c1ccccc1)C1CCCCN1 (stereo not drawn) | inactive
ClC(Cl)(Cl)C(Cl)(Cl)Cl | inactive
CCOP(=S)(OCC)SCSP(=S)(OCC)OCC | inactive
CC(=O)Nc1cc([As](=O)(O)O)ccc1O | inactive
CNC(=O)N(C)c1nc2ccccc2s1 | inactive
COc1cc(OC)nc(Sc2cccc(Cl)c2C(=O)O)n1 | inactive
Nc1cc(Cl)ccc1O | 33.3 µM (active)
CCC(=O)C(CCN(C)C)(c1ccccc1)c1ccccc1 | inactive

Structure (SMILES) | Potency
CN1CCN(C(=O)O[C@H]2c3nccnc3C(=O)N2c2ccc(Cl)cn2)CC1 | inactive
N#CCCC#N | inactive
CN1CCC(O)(c2ccc(F)cc2)C(C(=O)c2ccc(F)cc2)C1 (stereo not drawn) | inactive
Fc1cc(Br)ccc1CBr | inactive
CC(=O)CCc1ccc2c(c1)OCO2 | inactive
CCCCOC(=O)c1ccccc1C(=O)O | inactive
CCC1(c2ccccc2)C(=O)NC(=O)NC1=O | inactive
c1coc(-c2nc3ccccc3[nH]2)c1 | inactive
N#CC(O)c1ccccc1 (stereo not drawn) | inactive
CC(C(O)c1ccccc1)N(C)C/C=C/c1ccccc1 (stereo not drawn) | inactive
COP(N)(=S)Oc1ccccc1C(=O)OC(C)C (stereo not drawn) | inactive
CCCCc1c(C)nc(NCC)[nH]c1=O | inactive
CC1CN1P(=O)(N1CC1C)N1CC1C (stereo not drawn) | inactive
COc1cc(OC)nc(NC(=O)NS(=O)(=O)c2ncccc2OCC(F)(F)F)n1 | inactive
C1CCC(C2CCCCC2)CC1 | inactive
CCS(=O)(=O)CCSP(=O)(OC)OC | inactive
C#CCN1C(=O)COc2cc(F)c(N3C(=O)C4=C(CCCC4)C3=O)cc21 | inactive
CC1CCCCC1NC(=O)Nc1ccccc1 (stereo not drawn) | inactive
NC(=S)C(N)=S | inactive
